Compounds with a hit are over-represented: about 5.7% of the library has one in this group of screens.
JMJD2E inh = qHTS Assay for Inhibitors of Human Jumonji Domain Containing 2E (JMJD2E). Lysine-specific demethylase 4E (Homo sapiens), B2RXH2. JMJD2E catalytic domain, FDH-coupled NADH fluorescence (FDH is formaldehyde dehydrogenase). Potency, µM (series often up to 57.1 µM), usual class: inhibitors. actives 1.6% (n = 230,000). AID 2147, 2009; active means well fitted inhibition curve with a large enough effect, not every such curve was filed as active; inconclusive means small, poorly fitted or top-dose-only effect, or another doubt; inactive means no such curve, though single readings can be large or run the other way; further: nearly all actives have a fitted effect of over 50% in size
PI5P4K alpha inh = qHTS for Inhibitors of phosphatidylinositol 5-phosphate 4-kinase (PI5P4K); max response, %; AID 652105, 2013; Phosphatidylinositol 5-phosphate 4-kinase type-2 alpha (Homo sapiens), P48426; actives 1.2% (n = 330,000); PI5P4Kalpha enzyme, ADP-Glo luminescence, 60 min; hits give low values; active means max response of -50% or lower; inconclusive means between -30% and -50%; inactive means -30% or higher; further: value at the top dose of about 77 µM
Target sequence (P48426 whole entry, looked up): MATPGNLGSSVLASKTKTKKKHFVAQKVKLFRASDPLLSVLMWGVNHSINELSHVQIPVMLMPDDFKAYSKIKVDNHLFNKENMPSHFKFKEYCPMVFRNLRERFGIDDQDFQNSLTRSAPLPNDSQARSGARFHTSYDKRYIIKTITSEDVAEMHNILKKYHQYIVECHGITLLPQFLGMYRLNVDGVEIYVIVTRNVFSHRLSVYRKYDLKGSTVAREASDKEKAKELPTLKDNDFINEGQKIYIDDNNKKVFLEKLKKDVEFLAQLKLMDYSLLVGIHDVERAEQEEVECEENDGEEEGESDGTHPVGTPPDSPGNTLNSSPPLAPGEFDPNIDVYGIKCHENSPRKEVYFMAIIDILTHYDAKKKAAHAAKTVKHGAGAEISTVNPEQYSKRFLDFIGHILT
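Luminescence from ADP-Glo served as readout of PI5P4Kalpha activity in a qHTS format. Reaction: enzyme, substrate, compound, ATP at 5 microM final, 60 min at RT.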
BAZ2B block = qHTS Assay for Inhibitors of BAZ2B. Bromodomain adjacent to zinc finger domain protein 2B (Homo sapiens), Q9UIF8. Potency, µM (highest dose often 114 µM), actives largely listed as inhibitors. actives 4.4% (n = 360,000). AlphaScreen BAZ2B-H3K14Ac peptide displacement; further: nearly all actives have a fitted effect of over 60% in size
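AlphaScreen luminescence quantifies BAZ2B engagement of H3K14Ac peptide; the protein and biotinylated peptide are both at 50 nM final, buffer PBS pH 7.4 with 0.01% Tween-20, all steps at room temperature.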
JMJD2A Tudor = qHTS Assay for Inhibitors of JMJD2A-Tudor Domain; AlphaScreen JMJD2A-Tudor / H3K4me3 peptide binding; Potency, µM (highest dose often 114 µM), usual class: inhibitors; actives 4.4% (n = 390,000); further: nearly all actives have a fitted effect of over 50% in size
L3MBTL1 block = qHTS Assay for the Inhibitors of L3MBTL1; AID 485360, 2010; actives 0.66% (n = 230,000); Potency, µM (doses to about 57.1 µM), hits mostly inhibitors; AlphaScreen L3MBTL1–H3K9me1 peptide binding; Lethal(3)malignant brain tumor-like protein 1 (Homo sapiens), Q9Y468; further: nearly all actives have a fitted effect of over 60% in size
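L3MBTL1 50 nM + b-AHA-H3(1-15)K9me1 75 nM, 30 min RT; compound added, 30 min RT; streptavidin donor/Ni-chelate acceptor beads 10 ug/mL each final, 30 min RT dark; AlphaScreen read.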
HP1b chromo inh = HTS for Inhibitors of HP1-beta Chromodomain Interactions with Methylated Histone Tails; Potency, µM (doses to about 114 µM), most hits filed as inhibitors; actives 0.56% (n = 390,000); Chromobox protein homolog 1 (Homo sapiens), P83916; AlphaScreen HP1-beta / biotin-H3K9me3 peptide binding; further: nearly all actives have a fitted effect of over 70% in size
Target sequence (P83916 whole entry, looked up): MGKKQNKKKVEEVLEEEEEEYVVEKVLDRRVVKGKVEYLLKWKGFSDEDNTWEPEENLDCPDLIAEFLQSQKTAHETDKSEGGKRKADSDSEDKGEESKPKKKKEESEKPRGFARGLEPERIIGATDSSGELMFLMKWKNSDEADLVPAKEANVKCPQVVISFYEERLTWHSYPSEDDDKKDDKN
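Compound inhibition of the preformed complex between 50 nM HP1-beta and 50 nM biotinylated H3K9me3 peptide was read by AlphaScreen. Buffer was PBS pH 7.4 with 0.01% Tween-20. Incubations ran 30 min at room temperature, with 10 ug/mL donor/acceptor beads.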
Numbers stand for hits; . = inactive; ? = inconclusive; / = no result given; [ ] = remark or other dose. Unless noted, the call rests on the fitted dose curve; in most records, active means well fitted inhibition curve with a large enough effect; inconclusive means small, poorly fitted or top-dose-only effect; inactive means no such curve, though single readings can be large or run the other way.

SMILES	JMJD2E inh	PI5P4K alpha inh	BAZ2B block	JMJD2A Tudor	L3MBTL1 block	HP1b chromo inh
CCOc1cc(CN2CCN(C(=O)Cc3ccccc3)CC2)ccc1OC	/	.	56µM	28µM	.	?
Nc1c(C(=O)Nc2cccc(F)c2)sc2nc(-c3cccs3)ccc12	/	/	.	.	/	.
COc1cccc(C(=O)c2cn(CC(=O)Nc3cc(Cl)c(OC)cc3OC)c3nc(C)ccc3c2=O)c1	/	/	.	.	/	.
N[C@@H](Cn1cc(I)c(=O)[nH]c1=O)C(=O)O	.	/	/	/	/	/
O=C(COc1ccccc1)N1CCN(Cc2c[nH]c3ccccc23)CC1	.	.	/	7.94µM	.	.
Clc1ccc(C(Cn2ccnc2)OCc2csc3c(Cl)cccc23)c(Cl)c1 (stereo unspecified)	/	.	10µM	28µM	?	.
CCC(C)C(=O)OC1C(O)C2C(CN3CC(C)CCC3[C@]2(C)O)C2C[C@]34O[C@@]5(O)C(OC(=O)C(C)(O)CC)CCC3(C)C5C(OC(C)=O)C(OC(C)=O)C4[C@@]21O (stereo partly specified)	.	/	/	/	/	/
C[C@@]12CC[C@H](O)C[C@@H]1CC[C@H]1[C@@H]2C[C@@H](O)[C@]2(C)[C@@H](C3=CC(=O)OC3)CC[C@]12O	.	/	/	/	/	/
Cc1ccc(N)c(C)c1	/	.	.	.	.	.
CCOc1ccc(/C=C2/C(=O)NC(=O)N(CCc3ccc(F)cc3)C2=O)cc1	.	-55	.	.	.	.
Cn1c(NN=O)nc2ccccc21	.	.	?	?	.	.
Cc1ccc(C(=O)n2c(N)nc3ccccc32)cc1	35µM	.	?	.	.	.
COC(=O)C1=Nc2ccccc2/C1=C\c1c(O)n(-c2cc(OC)ccc2OC)c(=O)[nH]c1=O	?	-66	79µM	.	.	?
O=C(CCC(=O)Nc1ccccc1Cl)N/N=C/c1ccccc1	.	.	.	.	.	.
CCCCn1c(NS(=O)(=O)c2ccccc2)c(C(=O)OCC)c2nc3ccccc3nc21	?	.	.	.	4.47µM	.
Cc1ccccc1CN1CCc2nc(N3CCN(c4ccccn4)CC3)ncc2C1	/	/	?	89µM	/	.
NC(=NCCc1ccc(I)cc1)SCCCc1cnc[nH]1	.	/	/	/	/	/
CCN(CC)C(=O)c1ccc(NC(=O)c2cccc(S(=O)(=O)N3CCN(Cc4ccccc4)CC3)c2)cc1	/	.	.	.	.	.
CCN1C[C@]2(C)CC[C@H](OC)[C@@]34[C@H]1C1(OCO[C@@]15C[C@H](OC)C1C[C@]3(O)C5[C@H]1OC)[C@@H](O)[C@H]24	.	/	/	/	/	/
COC(=O)c1ccc(N2C(=O)CC(N3CCC(O)(c4ccc(Br)cc4)CC3)C2=O)cc1 (stereo unspecified)	.	.	.	.	/	.
Cc1ccccc1-n1c(O)c(/C=C2/C(c3ccccc3)=Nc3ccccc32)c(=O)[nH]c1=O	.	.	?	?	.	?
CCc1ccc(-n2nc(C)c3c(C(=O)NCCc4ccc(OC)c(OC)c4)cc(C)nc32)cc1	/	/	.	.	/	.
C/C=C(\C)C(=O)OC1C(C)=C2C(C1OC(=O)CCCCC)C(C)(OC(C)=O)CC(OC(=O)CCC)C1(O)C2OC(=O)C1(C)O (stereo unspecified)	.	/	56µM	/	/	/
Cc1ccccc1N	/	.	.	.	.	.
COc1ccc(CNCCc2ccc(Cl)cc2Cl)cc1	/	.	.	.	.	.
SMILES	JMJD2E inh	PI5P4K alpha inh	BAZ2B block	JMJD2A Tudor	L3MBTL1 block	HP1b chromo inh
Fc1ccc(CN2CCN(c3ccc(Cl)cc3)CC2)cc1	.	.	.	.	/	.
CCOc1ccc(N2C(=O)/C(=C\c3cccs3)C(=O)NC2=S)cc1	.	-64	.	35µM	25µM	.
N=C1/C(=C\c2ccc(OC(=O)c3ccccc3Cl)cc2)C(=O)N=C2SC(N3CCOCC3)=NN12	/	-67	45µM	50µM	/	.
CC[N+](C)(CC)CCCCOc1ccc2c(c1)C(=O)c1cc(OCCCC[N+](C)(CC)CC)ccc1-2	.	.	?	22.4µM	.	?
Cc1cccc(C2=NCC(=O)N(CC(=O)NCc3ccco3)c3sc4c(c32)CCCC4)c1	.	/	44.7µM	50.1µM	.	.
COc1ccccc1N1CCN(C2CCN(C(=O)c3cccs3)CC2)CC1	?	.	.	7.1µM	.	.
COc1ccc(/C=C2/C(=O)NC(=O)N(c3ccc(C)c(C)c3)C2=O)cc1CN1C(=O)c2ccccc2C1=O	.	-66	50µM	50µM	.	.
CCCCCCN1CCN(c2ccc(Cl)cc2)CC1	?	.	45µM	?	.	?
c1ccc(C(c2ccccc2)N2CCN(c3ccc4ccccc4n3)CC2)cc1	?	.	.	.	.	.
COc1ccc(N2C(=O)NC(=O)/C(=C/c3ccc4c(c3)Cc3ccccc3-4)C2=O)cc1	?	/	35µM	/	/	/
O=P(Oc1ccccc1)(Oc1ccccc1)c1ccccc1	.	.	0.891µM	.	.	.
CCS(=O)(=O)C1=NN2C(=N)/C(=C\c3ccc(OC(=O)c4ccco4)cc3)C(=O)N=C2S1	/	.	?	.	/	.
CC(=O)O[C@H]1CC[C@]2(C=O)C3CC[C@]4(C)[C@@H](C5=CC(=O)OC5)CC[C@]4(O)C3CC[C@]2(O)C1 (stereo partly specified)	/	/	/	.	/	.
Cc1cc(C=C2C(=O)N(C)C(=S)N(C)C2=O)c(C)n1-c1cccnc1	.	?	44.7µM	.	.	.
Cc1ccc(-n2c(O)c(C=NCc3ccccn3)c(=O)[nH]c2=S)cc1	.	.	.	.	.	.
COc1ccc(-c2nc(CSCC(=O)N3CCN(c4ccc(F)cc4)CC3)c(C)o2)cc1	/	/	.	50µM	/	.
C=C(C)C1CNC(C(=O)O)C1CC(=O)O (stereo unspecified)	.	/	/	/	/	/
O=C1NC(=O)N(c2cccc(Br)c2)C(=O)/C1=C/c1ccsc1	.	-64	.	.	/	.
COc1cc(/C=C2\C(=O)NC(=O)N(c3ccccc3)C2=O)cc(OC)c1OC	.	?	.	.	/	.
N#CC(C#N)=NNc1ccc(OC(F)(F)F)cc1	.	/	/	/	/	/
Cc1ccc(N=Nc2cc(C)ccc2N)cc1	.	.	7.9µM	?	14µM	?
CCNC(=O)[C@H]1O[C@@H](n2cnc3c(N)ncnc32)[C@H](O)[C@H]1O	.	/	/	/	/	/
COc1cc(CN2CCc3nc(N4CCN(c5ccccc5F)CC4)ncc3C2)ccc1OC(C)C	/	/	?	.	/	.
C[C@@H]1CCc2cc(F)cc3c(=O)c(C(=O)O)cn1c23	.	/	/	/	/	/
Cc1cc(C(=O)CN2CCCC2)c(C)n1-c1ccc(F)cc1	?	.	.	.	/	.
N#CC(O[C@@H]1OC(COC2OC(CO)C(O)C(O)[C@@H]2O)C(O)C(O)C1O)c1ccccc1 (stereo partly specified)	.	/	/	/	/	/
